This excerpt belongs to a sample that is enriched for hits.
KAT2A inh: GCN5L2 (KAT2A) acetyltransferase inhibition; GCN5L2 HAT assay, ThioGlo1 CoA-SH fluorescence; Potency, µM (series often up to 58.9 µM), hits mostly inhibitors; 390,000 tested, 0.21% active
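Free CoA generated was detected with ThioGlo1 (50uM) fluorescence at Ex340nm/Em540nm, read immediately and after 20 min at room temperature. Enzyme, 20 nM in HEPES pH 7.5 buffer, saw compounds 15 min before adding 75uM H3(1-25) peptide and 70uM acetyl-CoA.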
L3MBTL1 block: blocks human L3MBTL1 | Q9Y468 | AlphaScreen L3MBTL1–H3K9me1 peptide binding | Potency, µM (highest dose often 57.1 µM), actives largely listed as inhibitors | 230,000 tested, 0.66% active; further: nearly all actives have a fitted effect of over 60% in size
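First, the protein-peptide complex forms for 30 min at room temperature (L3MBTL1 50 nM, biotinylated H3K9me1 peptide 75 nM). Next, compounds are pin-transferred and incubated 30 min. Finally, AlphaScreen beads are added and read after 30 min.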
APEX1 inh: inhibitors of human APE1 endonuclease; P27695; recombinant APE1, TAMRA/BHQ-2 abasic DNA cleavage fluorescence; Potency, µM (doses to about 65.8 µM), usual class: inhibitors; 350,000 tested, 0.35% active; AID 2517; further: nearly all actives have a fitted effect of over 55% in size
Target sequence (P27695 whole entry, looked up): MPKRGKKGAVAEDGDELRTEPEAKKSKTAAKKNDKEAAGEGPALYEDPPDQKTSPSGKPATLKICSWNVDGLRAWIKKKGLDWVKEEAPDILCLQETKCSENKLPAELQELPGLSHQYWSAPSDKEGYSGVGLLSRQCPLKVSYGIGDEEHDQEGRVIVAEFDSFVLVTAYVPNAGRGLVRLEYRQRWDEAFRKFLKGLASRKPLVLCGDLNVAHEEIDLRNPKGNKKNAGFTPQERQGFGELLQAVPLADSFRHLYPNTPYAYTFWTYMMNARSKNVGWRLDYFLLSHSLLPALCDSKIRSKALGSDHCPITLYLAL
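Quantitative HTS: incision of a TAMRA/BHQ-2 double-stranded substrate bearing a tetrahydrofuran abasic site by 0.75 nM APE1 raises fluorescence. Substrate 50 nM final, added after 15 min compound preincubation at room temperature; progress as third-minus-first kinetic read difference.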
BLM helicase inh: Bloom syndrome helicase (human) inhibition; AID 2528; recombinant BLM DNA unwinding, fluorescence dequenching; P54132; 350,000 tested, 0.2% active; Potency, µM (highest dose often 56.1 µM), actives largely listed as inhibitors; further: nearly all actives have a fitted effect of over 35% in size
RECQ1 helicase: inhibitors of human RECQ1 DNA helicase. P46063. RECQ1 DNA unwinding, red fluorescence kinetic read. Potency, µM (doses to about 57.3 µM), hits mostly inhibitors. 240,000 tested, 0.54% active. AID 2549; further: nearly all actives have a fitted effect of over 30% in size
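RECQ1T1 50 nM; forked duplex (20 bp + 30-nt ss tails) 200 nM, ATP 2 mM final; pH 8.0, 2 mM MgCl2, 2.5 ug/ml poly(dI-dC); 15 min compound preincubation; discontinuous kinetic read over 2 h at RT.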
KDM4E inh: blocks human JMJD2E demethylase activity | JMJD2E catalytic domain, FDH-coupled NADH fluorescence (FDH is formaldehyde dehydrogenase) | 230,000 tested, 1.6% active | B2RXH2 | Potency, µM (titrated, usually from 57.1 µM), actives largely listed as inhibitors; active means well fitted inhibition curve with a large enough effect, not every such curve was filed as active; inconclusive means small, poorly fitted or top-dose-only effect, or another doubt; inactive means no such curve, though single readings can be large or run the other way; further: nearly all actives have a fitted effect of over 50% in size
Target sequence (B2RXH2 1-337 limits assumed): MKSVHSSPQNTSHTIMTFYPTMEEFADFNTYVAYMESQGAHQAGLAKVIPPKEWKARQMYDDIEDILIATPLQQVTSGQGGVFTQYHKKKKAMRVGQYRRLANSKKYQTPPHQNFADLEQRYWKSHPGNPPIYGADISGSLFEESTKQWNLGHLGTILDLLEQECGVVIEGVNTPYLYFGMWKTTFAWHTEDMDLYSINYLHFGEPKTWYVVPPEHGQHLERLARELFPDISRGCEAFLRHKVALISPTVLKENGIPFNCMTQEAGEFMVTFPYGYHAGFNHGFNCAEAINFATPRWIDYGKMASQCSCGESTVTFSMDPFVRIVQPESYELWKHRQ
Numbers stand for hits; i = inactive; ? = inconclusive; nt = not tested or not shown; ! = not confirmed by another sample; [ ] = remark or other dose. Unless noted, the call rests on the fitted dose curve; in most records, active means well fitted curve in the direction sought with a large enough effect; inconclusive means small, poorly fitted or top-dose-only effect, or another doubt; inactive means no such curve, though single readings can be large; an effect the other way counts as inactive or inconclusive.

SMILES	KAT2A inh	L3MBTL1 block	APEX1 inh	BLM helicase inh	RECQ1 helicase	KDM4E inh
COc1ccc(OCC(O)CN2CCC(CN3C(=O)c4cccc5cccc(c45)C3=O)CC2)cc1 (centres undefined)	i	i	i	i	i	i
CC(=O)N1CCc2cc(S(=O)(=O)NC(Cc3ccccc3)C(=O)NCc3ccccc3Cl)ccc21 (centres undefined)	i	nt	nt	i	nt	nt
COC(=O)CSC1=C(C#N)C(=O)NC(c2ccccc2)S1 (centres undefined)	35.5µM	nt	i	i	i	?
NCCNCCN	i	nt	3.5µM	i	5.6µM	nt
COc1ccc(CNc2nc3c(-c4ccccc4)nnn3c3ccccc23)cc1	i	nt	nt	i	nt	nt
CCOc1ccc2nc(N=NC3=C(O)CC(C)(C)CC3=O)sc2c1	i	nt	i	i	i	22µM
Oc1ccc(N=Cc2ccc(O)c(O)c2)cc1	i	8.9µM	i	28µM	i	0.63µM
CCN1CCCc2cc(CN(CCN3CCOCC3)C(=S)Nc3ccc(OC)cc3)ccc21	i	nt	6.31µM	i	i	i
COc1ccc(-c2nnn(CC(=O)N(Cc3cccs3)C(C)C(=O)NCCC(C)C)n2)cc1OC (centres undefined)	i	nt	i	i	i	i
O=C(NC1(O)C(=O)c2ccccc2C1=O)c1ccccc1	i	?	?	?	i	?
CCCc1cc(=O)[nH]c(SCC(=O)Nc2ccc3c(c2)CCC3)n1	?	i	i	i	i	i
CC(C)c1ccc(Cn2cnc3c(cnn3C(C)(C)C)c2=O)cc1	nt	nt	i	nt	nt	nt
O=C(Nc1nc(-c2ccccn2)cs1)c1ccc([N+](=O)[O-])o1	i	13µM	i	i	i	?
COc1ccc(S(=O)(=O)NC2CC2)cc1Cl	i	i[2.29 µM]	i	i	nt	nt
Oc1ccc(/C=N/N=C/c2ccc(O)c(O)c2)cc1O	i	8.9µM	?	?	nt	nt
COc1ccc(NC(=O)c2cc(C)nc3ccccc23)cc1S(=O)(=O)N1CCOCC1	i	i	i	nt	nt	nt
O=C1c2cccc3cccc(c23)C(=O)N1CC1CCN(CC(O)COCc2ccc3c(c2)OCO3)CC1 (centres undefined)	i	3.98µM	i	i	i	?
CC(=O)Nc1ccc(S(=O)(=O)Nc2nc3nc(-c4ccccc4)cc(-c4ccccc4)n3n2)cc1	?	nt	i	i	nt	nt
Cc1ccc(-c2ccc(C(=O)NCCCNC(=O)c3cnccn3)o2)cc1Cl	i	nt	i	i	nt	nt
O=C(CN1C(=O)S/C(=C\c2ccc(-c3cc(C(=O)O)ccc3Cl)o2)C1=O)Nc1ccc2c(c1)OCO2	?	nt	6.7µM	10µM	nt	nt
Cc1ccc(-c2cc(C3C4C=CCCC4(C)C(=O)N3Cc3ccccc3)ccc2F)cc1 (centres undefined)	nt	nt	i	i	i	nt
O=C(CS(=O)(=O)c1ccccc1)Nc1nc2ccccc2s1	i	i	i	i	i	i
O=C(/C=C/c1ccc(O)c(O)c1)O[C@H]1C[C@@](O)(C(=O)O)CC(O)C1O (some centres undefined)	i	nt	i	i	i	16µM
COc1cccc(Nc2ccc(N3CCCCC3)cc2)c1OC	i	35µM	i	nt	nt	nt
O=C(N/N=C/c1ccc(-c2ccccc2C(=O)O)o1)c1cccs1	i	25µM	i	i	i	i
SMILES	KAT2A inh	L3MBTL1 block	APEX1 inh	BLM helicase inh	RECQ1 helicase	KDM4E inh
Cc1cccc(C)c1NC(=O)CSc1n[nH]c(=O)n1C1CC1	i	i	i	nt	nt	nt
CCn1cc(S(=O)(=O)c2cccc(C)c2)c(=O)c2cc(F)c(N3CCN(c4ccccc4)CC3)cc21	i	nt	nt	i	nt	nt
O=C(CNC(=O)c1ccc2c(c1)OCCO2)N/N=C/c1ccc(O)cc1O	i	i	i	i	i	13µM
CN(CC(=O)Nc1cccc(F)c1)C(=O)c1ccc(NC2CC2)c([N+](=O)[O-])c1	i	i	i	nt	nt	nt
COc1cc(N=c2ssnc2Cl)c(OC)cc1Cl	11µM	i	i	i	i	13µM
O=C(Cn1cncn1)NCc1cccc2ccccc12	3.55µM	i	?	i	i	i
CO[C@@H]1[C@@H](OC2OC(C)C(OC3CC(C)(O)C(OC(=O)CC(C)C)C(C)O3)C(N(C)C)C2O)[C@@H](CC=O)C[C@@H](C)C(=O)/C=C\C2O[C@H]2C[C@@H](C)OC(=O)C[C@H]1OC(C)=O (some centres undefined)	i	nt	nt	i	nt	nt
O=C(Nc1nnc(S(=O)(=O)N2CCCCC2)s1)c1ccc(Cl)cc1	11µM!	i	i	i	nt	nt
Cc1ccc(C(=O)NC(C(=O)NC2CCCC2)c2ccccc2)cc1 (centres undefined)	i	i	i	i	nt	nt
C=CCn1c(SCC(=O)c2ccc(O)c(O)c2)nnc1-c1cccc(C)c1	i	?	i	nt	nt	nt
CCC1=NN2C(=N)/C(=C/c3c(C)nn(-c4ccccc4)c3Cl)C(=O)N=C2S1	i	i	i	i	i	i
CCN(CC)CCCNC(=O)C1CCN(S(=O)(=O)CC)CC1	i	nt	nt	i	nt	nt
CCN(CC)c1ccc(C=C2C(=O)OC(c3ccccc3)OC2=O)cc1 (centres undefined)	i	nt	i	i	i	i
Cc1ccc(O)c(-c2n[nH]c3c2C(c2ccccc2F)N(Cc2ccco2)C3=O)c1 (centres undefined)	i	nt	nt	i	nt	nt
COc1ccc(N2C(=O)CC(Sc3ncn[nH]3)C2=O)c(OC)c1 (centres undefined)	i	i	i	i	i	2.82µM
O=C(CNC(=O)c1ccncc1)N/N=C/c1ccc(O)cc1O	i	i	i	i	i	20µM
COc1ccc(OC)c(-c2cnc(OC(C)(C)C)nc2OC(C)(C)C)c1	i	i	i	i	i	i
O=C(NO)c1ccccc1O	i	i	i	i	i	10µM
CC[n+]1c(/C=C/C=C2/N(C)c3ccccc3C2(C)C)sc2ccccc21	28µM	nt	nt	nt	nt	nt
O=C(OCC#CCSc1nnc(-c2cccc3ccccc23)s1)c1cccs1	i	i	i	nt	nt	nt
CC(C)(C)n1ncc2c(=O)n(Cc3ccccc3F)cnc21	nt	nt	i	nt	nt	nt
Cc1cc(O)c(-c2cc(O)c(C)cc2O)cc1O	16µM	i	i	i	i	?
CC(=O)c1ccc(Sc2ccccc2N)c([N+](=O)[O-])c1	i	?	i	i	i	i
O=S(=O)(c1cc(O)ccc1O)c1cccc2c(S(=O)(=O)c3cc(O)ccc3O)cccc12	?	3.2µM	2.1µM	nt	nt	nt
